# Data published in PubChem BioAssay (NCI).
# The panel holds about 83,000 compounds, 20% with a hit somewhere; the sample as a whole holds those more often.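 Method: cells in 96-well plates; compound added at one concentration; 48 h incubation; percent growth measured; values under 10 scored active.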 A number with no mark means an inactive call. Calls of active or inactive are those of the source.
# Experiments:
# Experiment in all cases: NCI-60 one-dose screen, 48 h (100 = growth as untreated, 0 = no growth, -100 = all killed)
# Conditions in all cases: 10 µM unless noted
# T-47D breast = system: T-47D breast
# BT-549 breast = system: BT-549 breast
# MDA-MB-435 melanoma = system: MDA-MB-435 melanoma
# SW-620 colon = system: SW-620 colon
# MCF7 breast = system: MCF7 breast
# HCT-116 colon = system: HCT-116 colon
# HCC-2998 colon = system: HCC-2998 colon
# KM12 colon = system: KM12 colon
Structure (SMILES),growth (T-47D breast),growth (BT-549 breast),growth (MDA-MB-435 melanoma),growth (SW-620 colon),growth (MCF7 breast),growth (HCT-116 colon),growth (HCC-2998 colon),growth (KM12 colon)
CCN(CC)CCCCCNc1cc(OC(=O)c2ccccc2)cc2cccnc12,76.6%,97.2%,53.6%,80.8%,134%,44.5%,104%,81.3%
CCCCC/C(=C\c1ccccc1)C1OC(C)C(C)O1 (centres undefined),94.4%,95.7%,105%,103%,102%,81.7%,102%,98.8%
Cn1cc(-c2csc(-c3cn(CCN)c4ccccc34)n2)c2cccnc21,20%,59.6%,16.6%,44.2%,16.7%,36.9%,65.3%,46.3%
NS(=O)(=O)c1ccc(CCNC(=O)/C=C/c2ccc(Cl)cc2)cc1,90.7%,108%,95.6%,102%,92.5%,100%,116%,98.6%
Fc1ccc2[nH]cc(-c3nc(-c4c[nH]c5ncccc45)cs3)c2c1,47.3%,20.6%,62.1%,47.2%,30.3%,26.2%,84.4%,38.9%
O=C1NC(c2ccc(Cl)c(Cl)c2)=C/C1=C\c1ccccc1,12.5%,86.2%,86.6%,56.8%,63.1%,26.5%,103%,89.2%
CC1(c2ccccc2)OC1C(=O)O (centres undefined),117%,94.9%,98.7%,102%,105%,101%,96.5%,105%
Cc1ccccc1-c1nc(C(Cl)Cl)nc2cc(-c3ccccc3)nn12,40.1%,92.9%,56.6%,53.5%,64%,55%,69.2%,36.5%
Cc1cc(Cl)c2c(N(C)C)cccc2n1,94.7%,98.3%,106%,88.7%,79.3%,92.3%,97.1%,109%
O=C1c2cccc3cccc(c23)C(=O)N1CC#Cc1ccc2c3c(cccc13)C(=O)N(CCO)C2=O,98.2%,86.4%,92.7%,92.2%,106%,78.4%,106%,101%
CC(=O)c1c(C)[nH]c(-c2nc3ccc(N4CCN(C)CC4)cc3[nH]2)c1-c1ccc(OCC2CCOCC2)cc1,29.1%,57.1%,23.5%,50.6%,6.13% (active),19.8%,31.7%,34.2%
C=C1C(=O)O[C@H]2[C@H]1CC/C(Cn1cc(-c3ccc(F)cc3)nn1)=C\CC[C@@]1(C)O[C@@H]21,-48.1% (active),43.5%,-31.4% (active),-40.6% (active),-55.6% (active),-86% (active),-11.6% (active),54.6%
O=c1[nH]c(=S)[nH]c2nc[nH]c12,105%,109%,110%,99.2%,97.4%,93.9%,99.7%,106%
Cc1cc(Cl)nc(N(CCNc2ccnc3cc(Cl)ccc23)Cc2ccco2)n1,-14.7% (active),54.7%,41.9%,28%,22.7%,13.6%,91.1%,59.5%
O=C1C(Cl)=C(Nc2ccc(S(=O)(=O)c3ccc(NC4=C(Cl)C(=O)c5ccccc5C4=O)cc3)cc2)C(=O)c2ccccc21,-39.6% (active),31.4%,10.5%,0.736% (active),-55.1% (active),-85.7% (active),47.1%,5.09% (active)
COc1ccc(-c2c(-c3nc4ccc(N5CCOCC5)cc4[nH]3)[nH]c(C)c2C(C)=O)cc1,27.3%,64.9%,29.7%,63.4%,10.8%,34.8%,35%,46.5%
Cc1cccc(C)c1NC(=O)CSC(=S)N1CCN(CCOCCO)CC1,103%,102%,108%,104%,98.1%,108%,97.6%,98.5%
COC(=O)c1cc(=O)nc(N/N=C/c2ccc(C)cc2)s1,105%,99.6%,115%,106%,89.9%,105%,106%,110%
CCN(CC)c1ccc(/C=C/c2cc(C)c3ccccc3n2)cc1,44%,93.2%,-6.87% (active),22.3%,21.2%,22.8%,62.4%,
C[C@H]1[C@@H]2[C@H]3CC[C@@H]4[C@@]5(C)Cc6c([nH]c7ccccc67)C(C)(C)[C@@H]5CC[C@@]4(C)[C@]3(C)CC[C@]23CO[C@]1(C)[C@@H](C(=O)/C=C/c1ccccn1)C3,65%,87.1%,83.8%,95.9%,69.2%,46.4%,103%,93.2%
Nc1c(C(=O)Nc2cccc(Br)c2)sc2nc3c(cc12)C(=O)CCC3,30%,57.8%,-53.3% (active),25%,22.1%,33.4%,38.2%,18.6%
C=C(C)[C@@H]1CC[C@]2(c3nnc(-c4ccncc4)o3)CC[C@]3(C)[C@H](CC[C@@H]4[C@@]5(C)CCC(=O)NC(C)(C)[C@@H]5CC[C@]43C)[C@@H]12,100%,89.8%,101%,103%,92.9%,88.8%,103%,98.9%
CC(C)=CCC[C@](C)(O)[C@H]1CC[C@]2(C)[C@@H]1CC[C@@H]1[C@@]3(C)C/C(=C/c4cccc([N+](=O)[O-])c4)C(=O)C(C)(C)[C@@H]3CC[C@]12C,60.2%,97.1%,94.2%,72.6%,72.8%,51.5%,85.7%,86%
COc1cnc2c(c1)C(=O)c1c-2n(CCCNC(C)C)c(=O)c2cc([N+](=O)[O-])ccc12,-24.9% (active),-63.1% (active),-95.8% (active),-38.8% (active),-47.4% (active),-51% (active),-83.4% (active),-39.8% (active)
COc1cc2c3c(c4c5ccccc5[nH]c4c2c(OC)c1OC)C(=O)N(O)C3=O,19.5%,46.2%,56.1%,49%,20.4%,16.8%,55.3%,53.7%
Nc1c2c(nc3ccc(Cl)cc13)CC(c1ccc(O)cc1)CC2=O (centres undefined),54.8%,53.3%,-38.5% (active),33.8%,25.1%,26.2%,77.9%,26.7%
COc1cc(-c2cc3ncccc3c3nc(N)c4cccnc4c23)cc(OC)c1OC,35%,27.6%,-33.7% (active),23.9%,21.7%,9.87% (active),40.2%,30.8%
N=c1ccc2nc3c(cc(N)c4ccccc43)oc-2c1,-80.1% (active),-13.2% (active),-86.1% (active),-79.6% (active),-62.3% (active),-96.1% (active),-96.8% (active),-94.9% (active)
COc1cc(OC)c2c(c1)c1nc3cc(C)c(C)cc3nc1n2CCN(C)C,74.3%,97.4%,91.7%,66%,66.2%,69.7%,93.9%,86.3%
COc1ccc(-c2nc3c(c(C)nn3-c3ccc(F)cc3)c(=O)[nH]2)cc1,20.2%,76.3%,74.7%,74.6%,73.7%,48.5%,98.4%,84.4%
